Data taken from PubChem BioAssay (EPA / NIEHS).
Records with an inconclusive call do not appear. Calls of active or inactive are those of the source. The calls were made as follows, unless noted: active = hit-call score of the fitted dose curve at least 0.9, where 1 is the maximum; inconclusive = response in the unintended direction; inactive = score below 0.9.

Experiments:
[1] = ATG_Oct_MLP_CIS: Attagene CIS-FACTORIAL HepG2 Assay for human Octamer-Binding Transcription Factor (Oct) (AID 2282993; active = hit-call score of the fitted dose curve at least 0.9, where 1 is the maximum; inactive = score below 0.9); conditions: HepG2 Attagene cis-factorial Oct reporter, mRNA; actives raise or lower the signal
How it was run: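 HepG2 cells transiently transfected with cis-promoter-driven multiplexed reporter transcription units, dosed for 24 h. Reporter mRNA quantified by RT-PCR, fluorescent labelling, HpaI digestion and capillary electrophoresis; bidirectional fits versus DMSO baseline.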

[2] = target: Cellular tumor antigen p53 (Homo sapiens) (UniProt P04637); assay: ATG_p53_CIS: Attagene CIS-FACTORIAL HepG2 Assay for human p53 Transcription Factor (AID 2282994; active = hit-call score of the fitted dose curve at least 0.9, where 1 is the maximum; inactive = score below 0.9); conditions: HepG2 p53 cis-element reporter, Attagene mRNA; actives raise or lower the signal
Sequence of Cellular tumor antigen p53 (Homo sapiens) (P04637 whole entry, looked up): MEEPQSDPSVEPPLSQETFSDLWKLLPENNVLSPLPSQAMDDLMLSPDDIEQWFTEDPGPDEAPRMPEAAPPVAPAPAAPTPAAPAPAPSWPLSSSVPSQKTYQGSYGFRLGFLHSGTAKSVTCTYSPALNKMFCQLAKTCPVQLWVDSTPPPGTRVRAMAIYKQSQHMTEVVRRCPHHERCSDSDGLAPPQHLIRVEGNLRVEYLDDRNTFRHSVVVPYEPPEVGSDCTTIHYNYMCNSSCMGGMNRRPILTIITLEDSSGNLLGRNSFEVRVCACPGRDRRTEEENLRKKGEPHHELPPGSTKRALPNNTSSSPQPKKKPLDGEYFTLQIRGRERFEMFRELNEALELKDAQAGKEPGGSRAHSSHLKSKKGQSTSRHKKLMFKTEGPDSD
How it was run: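 Multiplexed reporter mRNA assay in human HepG2 liver cells; cis-regulated units report endogenous factor activity. Values come from bidirectional curve fitting against DMSO negative control after 24 h treatment.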

[3] = target: human Peroxisome Proliferator-activated Receptor alpha (PPARa), PPARA (gene 5465) (UniProt Q07869); assay: ATG_PPARa_TRANS: Attagene TRANS-FACTORIAL HepG2 Assay for human Peroxisome Proliferator-activated Receptor alpha (PPARa) (AID 2283001);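 as to AC50: potency for gain of reporter signal over DMSO so agonist or activator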
How it was run: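 Measures transcriptional activity of an exogenous chimeric PPARa-Gal4 protein in transiently transfected HepG2 cells after 24 h dosing. Reporter mRNA quantified via RT-PCR and capillary electrophoresis; DMSO served as negative control.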

[4] = target: Peroxisome proliferator-activated receptor gamma (Homo sapiens) (UniProt P37231); assay: ATG_PPARg_TRANS: Attagene TRANS-FACTORIAL HepG2 Assay for human Peroxisome Proliferator-activated Receptor-gamma (PPARg) (AID 2283007)
Sequence of Peroxisome proliferator-activated receptor gamma (Homo sapiens) (P37231 whole entry, looked up, the tested form may be a part): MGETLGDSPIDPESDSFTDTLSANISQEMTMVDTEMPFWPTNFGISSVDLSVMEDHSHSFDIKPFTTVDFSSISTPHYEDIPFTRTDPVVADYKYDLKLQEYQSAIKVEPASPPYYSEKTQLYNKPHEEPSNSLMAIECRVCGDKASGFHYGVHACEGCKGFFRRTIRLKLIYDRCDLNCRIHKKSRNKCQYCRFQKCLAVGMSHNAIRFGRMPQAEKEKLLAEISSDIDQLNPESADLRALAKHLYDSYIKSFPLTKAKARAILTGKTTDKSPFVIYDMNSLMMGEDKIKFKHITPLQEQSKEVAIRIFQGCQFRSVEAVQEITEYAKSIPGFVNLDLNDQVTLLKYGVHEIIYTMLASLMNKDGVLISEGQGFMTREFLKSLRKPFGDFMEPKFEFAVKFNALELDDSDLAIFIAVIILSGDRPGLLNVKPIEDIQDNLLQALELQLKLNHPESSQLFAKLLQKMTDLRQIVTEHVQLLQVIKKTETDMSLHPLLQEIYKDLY
How it was run: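 A TRANS-format multiplexed reporter assay measures activity of an exogenous chimeric NR-Gal4 protein in HepG2 cells. After 24 h of chemical exposure, reporter transcripts are amplified, fluorescently labelled and sized by capillary electrophoresis, with gain of signal scored against DMSO.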

[5] = target: Nuclear receptor subfamily 1 group I member 2 (Homo sapiens) (UniProt O75469); assay: ATG_PXR_TRANS: Attagene TRANS-FACTORIAL HepG2 Assay for human Pregnane X Receptor (PXR) (AID 2283008)
Sequence of Nuclear receptor subfamily 1 group I member 2 (Homo sapiens) (O75469 whole entry, looked up, the tested form may be a part): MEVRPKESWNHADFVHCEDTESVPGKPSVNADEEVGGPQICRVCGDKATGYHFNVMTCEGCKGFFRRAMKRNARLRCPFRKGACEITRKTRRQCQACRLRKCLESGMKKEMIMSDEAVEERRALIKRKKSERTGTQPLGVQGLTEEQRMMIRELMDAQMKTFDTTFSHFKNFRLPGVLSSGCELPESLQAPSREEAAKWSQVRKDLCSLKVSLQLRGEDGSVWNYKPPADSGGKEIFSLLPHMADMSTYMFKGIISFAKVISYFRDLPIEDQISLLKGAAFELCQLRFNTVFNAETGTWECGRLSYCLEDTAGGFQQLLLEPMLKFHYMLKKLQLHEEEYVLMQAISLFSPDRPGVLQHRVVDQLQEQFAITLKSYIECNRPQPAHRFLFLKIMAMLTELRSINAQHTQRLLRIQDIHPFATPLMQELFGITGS
How it was run: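 Measures mRNA induction of a GAL4-UAS-driven reporter in human HepG2 cells transiently expressing PXR fused to Gal4, following 24 h treatment. DMSO served as negative control and baseline.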

[6] = target: human Retinoic Acid Receptor gamma (RARg), RARG (gene 5916) (UniProt P13631); assay: ATG_RARg_TRANS: Attagene TRANS-FACTORIAL HepG2 Assay for human Retinoic Acid Receptor gamma (RARg) (AID 2283009)
How it was run: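 HepG2 cells transiently transfected with multiplexed reporter units expressing chimeric RARg-GAL4 and GAL4-UAS-driven reporters; 24 h compound exposure. Reporter mRNA quantified by RT-PCR with fluorescent labelling and capillary electrophoresis; gain-of-signal fitted relative to DMSO baseline.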

[7] = target: human Retinoid X Receptor beta (RXRb), RXRB (gene 6257) (UniProt P28702); assay: ATG_RXRb_TRANS: Attagene TRANS-FACTORIAL HepG2 Assay for human Retinoid X Receptor beta (RXRb) (AID 2283013)
Sequence of human Retinoid X Receptor beta (RXRb), RXRB (gene 6257) (P28702 whole entry, looked up, the tested form may be a part): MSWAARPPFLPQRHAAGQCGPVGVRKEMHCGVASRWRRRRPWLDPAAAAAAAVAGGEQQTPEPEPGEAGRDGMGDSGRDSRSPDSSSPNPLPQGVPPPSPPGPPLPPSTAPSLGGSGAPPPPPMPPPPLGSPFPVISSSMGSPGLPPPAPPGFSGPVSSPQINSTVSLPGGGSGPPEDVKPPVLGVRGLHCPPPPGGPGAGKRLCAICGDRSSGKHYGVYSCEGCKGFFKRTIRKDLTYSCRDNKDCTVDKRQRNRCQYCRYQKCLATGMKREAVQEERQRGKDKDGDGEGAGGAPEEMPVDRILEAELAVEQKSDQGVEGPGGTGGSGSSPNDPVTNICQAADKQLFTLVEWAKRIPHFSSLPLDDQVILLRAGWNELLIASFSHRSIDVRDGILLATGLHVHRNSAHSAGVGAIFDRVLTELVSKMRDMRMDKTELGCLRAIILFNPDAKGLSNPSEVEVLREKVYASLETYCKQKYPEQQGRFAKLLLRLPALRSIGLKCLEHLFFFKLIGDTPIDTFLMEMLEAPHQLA
How it was run: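 HepG2 cells transiently transfected with multiplexed reporter units driven by GAL4-UAS and exogenous chimeric NR-Gal4 proteins; treated 24 h. Reporter mRNA measured by RT-PCR, 6-FAM labelling and capillary electrophoresis; gain-of-signal fitted versus DMSO baseline.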

[8] = target: human Thyroid Receptor alpha (THRa1), THRA (gene 7067) (UniProt P10827); assay: ATG_THRa1_TRANS: Attagene TRANS-FACTORIAL HepG2 Assay for human Thyroid Receptor alpha (THRa1) (AID 2283014)
Sequence of human Thyroid Receptor alpha (THRa1), THRA (gene 7067) (P10827 whole entry, looked up, the tested form may be a part): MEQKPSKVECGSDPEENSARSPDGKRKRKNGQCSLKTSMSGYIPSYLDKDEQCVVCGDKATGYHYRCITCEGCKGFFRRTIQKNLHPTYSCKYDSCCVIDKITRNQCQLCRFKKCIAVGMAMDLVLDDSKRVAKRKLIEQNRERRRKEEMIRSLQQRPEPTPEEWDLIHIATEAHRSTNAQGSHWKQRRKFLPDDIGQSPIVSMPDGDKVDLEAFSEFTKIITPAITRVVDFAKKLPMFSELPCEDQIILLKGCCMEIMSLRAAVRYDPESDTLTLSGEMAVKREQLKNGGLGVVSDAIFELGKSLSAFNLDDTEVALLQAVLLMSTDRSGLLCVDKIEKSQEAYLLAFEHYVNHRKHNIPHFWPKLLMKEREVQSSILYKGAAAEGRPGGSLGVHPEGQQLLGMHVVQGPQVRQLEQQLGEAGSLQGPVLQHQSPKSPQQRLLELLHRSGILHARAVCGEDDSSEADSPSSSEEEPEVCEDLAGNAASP
How it was run: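 First, HepG2 cells receive multiple GAL4-UAS reporter units and the chimeric receptor. They are then dosed for 24 h, after which RNA is reverse-transcribed, amplified, labelled, HpaI-cut and sized by capillary electrophoresis; gain relative to DMSO is scored.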

[9] = target: Retinoic acid receptor RXR-alpha (Homo sapiens) (UniProt P19793); assay: ATG_RXRa_TRANS: Attagene TRANS-FACTORIAL HepG2 Assay for human Retinoid X Receptor alpha (RXRa) (AID 2283012)
Sequence of Retinoic acid receptor RXR-alpha (Homo sapiens) (P19793 whole entry, looked up, the tested form may be a part): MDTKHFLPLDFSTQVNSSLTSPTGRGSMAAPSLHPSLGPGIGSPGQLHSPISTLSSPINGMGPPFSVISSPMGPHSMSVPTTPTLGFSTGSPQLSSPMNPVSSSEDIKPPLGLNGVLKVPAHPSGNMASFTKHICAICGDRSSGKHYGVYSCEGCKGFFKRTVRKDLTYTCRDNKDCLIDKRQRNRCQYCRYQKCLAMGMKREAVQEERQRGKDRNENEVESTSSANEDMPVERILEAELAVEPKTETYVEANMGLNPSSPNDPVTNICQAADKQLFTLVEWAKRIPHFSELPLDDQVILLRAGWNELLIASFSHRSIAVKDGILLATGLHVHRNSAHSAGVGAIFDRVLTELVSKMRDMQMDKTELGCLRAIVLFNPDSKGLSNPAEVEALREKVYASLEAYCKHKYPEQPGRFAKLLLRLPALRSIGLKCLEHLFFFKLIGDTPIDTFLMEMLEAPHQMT
How it was run: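 HepG2 cells transiently transfected with multiplexed GAL4-UAS reporter units and chimeric NR-GAL4 fusions, dosed 24 h. Reporter mRNA measured by RT-PCR, FAM labelling, HpaI digestion and capillary electrophoresis; gain-of-signal fitted relative to DMSO baseline.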

[10] = target: human Peroxisome Proliferator-activated Receptor delta (PPARd), PPARD (gene 5467) (UniProt Q03181); assay: ATG_PPARd_TRANS: Attagene TRANS-FACTORIAL HepG2 Assay for human Peroxisome Proliferator-activated Receptor delta (PPARd) (AID 2283002)
Sequence of human Peroxisome Proliferator-activated Receptor delta (PPARd), PPARD (gene 5467) (Q03181 whole entry, looked up, the tested form may be a part): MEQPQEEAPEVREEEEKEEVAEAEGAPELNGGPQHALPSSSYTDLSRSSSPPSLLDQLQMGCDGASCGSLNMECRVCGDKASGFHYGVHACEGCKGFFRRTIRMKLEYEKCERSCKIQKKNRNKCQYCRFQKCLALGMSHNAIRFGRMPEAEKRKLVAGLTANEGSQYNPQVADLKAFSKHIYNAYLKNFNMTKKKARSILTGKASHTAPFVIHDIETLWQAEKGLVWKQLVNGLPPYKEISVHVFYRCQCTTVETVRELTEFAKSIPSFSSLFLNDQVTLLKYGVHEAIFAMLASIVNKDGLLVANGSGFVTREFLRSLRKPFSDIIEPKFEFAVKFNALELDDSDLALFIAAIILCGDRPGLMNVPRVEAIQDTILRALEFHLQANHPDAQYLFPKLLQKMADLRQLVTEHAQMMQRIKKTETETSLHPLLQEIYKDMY
How it was run: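 HepG2 cells transiently transfected with GAL4-UAS multiplexed reporter units driven by exogenous chimeric NR-GAL4 proteins; 24 h compound exposure. Reporter mRNA measured by RT-PCR, 6-FAM primer extension, HpaI digestion and capillary electrophoresis; gain of signal fitted relative to DMSO.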

[11] = target: human RAR-related Orphan Receptor gamma (RORg), RORC (gene 6097) (UniProt P51449); assay: ATG_RORg_TRANS: Attagene TRANS-FACTORIAL HepG2 Assay for human RAR-related Orphan Receptor gamma (RORg) (AID 2283011)
Sequence of human RAR-related Orphan Receptor gamma (RORg), RORC (gene 6097) (P51449 whole entry, looked up, the tested form may be a part): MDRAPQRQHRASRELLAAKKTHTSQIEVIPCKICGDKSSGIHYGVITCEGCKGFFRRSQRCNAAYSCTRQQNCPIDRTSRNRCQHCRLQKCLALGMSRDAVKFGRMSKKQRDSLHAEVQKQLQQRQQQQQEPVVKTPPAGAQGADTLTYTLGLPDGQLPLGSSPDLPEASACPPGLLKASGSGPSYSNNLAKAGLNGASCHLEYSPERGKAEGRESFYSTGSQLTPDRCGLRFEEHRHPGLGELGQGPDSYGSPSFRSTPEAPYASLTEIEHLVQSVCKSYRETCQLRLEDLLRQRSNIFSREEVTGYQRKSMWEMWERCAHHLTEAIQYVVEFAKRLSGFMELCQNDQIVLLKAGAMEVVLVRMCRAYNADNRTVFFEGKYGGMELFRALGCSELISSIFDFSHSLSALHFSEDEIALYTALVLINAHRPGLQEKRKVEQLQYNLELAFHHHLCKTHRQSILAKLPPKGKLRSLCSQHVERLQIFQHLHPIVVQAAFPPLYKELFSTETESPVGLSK
How it was run: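 Activity is scored as increase in GAL4-UAS reporter mRNA over DMSO, detected by fluorescent RT-PCR and capillary electrophoresis in HepG2 cells transiently expressing a RORg-Gal4 chimera, 24 h after dosing.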

[12] = target: human RAR-related Orphan Receptor beta (RORb), RORB (gene 6096) (UniProt Q92753); assay: ATG_RORb_TRANS: Attagene TRANS-FACTORIAL HepG2 Assay for human RAR-related Orphan Receptor beta (RORb) (AID 2283010)
Sequence of human RAR-related Orphan Receptor beta (RORb), RORB (gene 6096) (Q92753 whole entry, looked up, the tested form may be a part): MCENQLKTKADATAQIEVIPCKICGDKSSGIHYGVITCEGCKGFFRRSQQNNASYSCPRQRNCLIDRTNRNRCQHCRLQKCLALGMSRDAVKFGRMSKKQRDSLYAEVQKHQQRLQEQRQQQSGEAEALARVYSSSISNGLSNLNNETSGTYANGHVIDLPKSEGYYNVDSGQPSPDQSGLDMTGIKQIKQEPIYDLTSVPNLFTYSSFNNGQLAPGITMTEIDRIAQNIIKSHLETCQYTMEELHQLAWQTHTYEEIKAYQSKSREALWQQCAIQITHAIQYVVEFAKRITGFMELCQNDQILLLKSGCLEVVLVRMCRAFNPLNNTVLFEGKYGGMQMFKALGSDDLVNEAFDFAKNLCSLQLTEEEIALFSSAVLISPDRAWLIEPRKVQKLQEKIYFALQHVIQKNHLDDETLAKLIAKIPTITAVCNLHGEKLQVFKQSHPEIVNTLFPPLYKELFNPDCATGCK
How it was run: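 HepG2 cells were transiently transfected with multiplexed GAL4-UAS reporter units expressing chimeric nuclear receptor–GAL4 proteins, then dosed for 24 h. Reporter mRNA was quantified by RT-PCR with fluorescent labelling and capillary electrophoresis; gain of signal was fitted relative to DMSO.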

[13] = target: human Retinoic Acid Receptor beta (RARb), RARB (gene 5915) (UniProt P10826); assay: ATG_RARb_TRANS: Attagene TRANS-FACTORIAL HepG2 Assay for human Retinoic Acid Receptor beta (AID 2283004)
Sequence of human Retinoic Acid Receptor beta (RARb), RARB (gene 5915) (P10826 whole entry, looked up, the tested form may be a part): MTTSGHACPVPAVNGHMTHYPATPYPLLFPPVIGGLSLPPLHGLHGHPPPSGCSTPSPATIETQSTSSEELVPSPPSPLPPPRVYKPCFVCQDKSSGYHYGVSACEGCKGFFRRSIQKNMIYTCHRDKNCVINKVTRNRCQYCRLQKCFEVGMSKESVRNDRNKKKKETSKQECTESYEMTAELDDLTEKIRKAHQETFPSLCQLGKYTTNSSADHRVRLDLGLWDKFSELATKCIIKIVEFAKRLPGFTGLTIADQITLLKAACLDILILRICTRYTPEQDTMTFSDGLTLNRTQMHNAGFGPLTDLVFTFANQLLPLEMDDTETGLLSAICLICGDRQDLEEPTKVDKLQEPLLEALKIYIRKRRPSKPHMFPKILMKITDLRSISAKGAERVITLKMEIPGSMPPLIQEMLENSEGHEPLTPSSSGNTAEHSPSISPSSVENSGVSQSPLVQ
How it was run: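 HepG2, transient MRTU transfection, NR–Gal4 chimera, 24 h treatment; RT-PCR plus CE fluorescence detection of reporter mRNA; gain of signal vs DMSO.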

[14] = target: Retinoic acid receptor alpha (Homo sapiens) (UniProt P10276); assay: ATG_RARa_TRANS: Attagene TRANS-FACTORIAL HepG2 Assay for human Retinoic Acid Receptor alpha (RARa) (AID 2283005)
How it was run: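 HepG2 transiently transfected with multiplex GAL4-UAS reporter units including a human RARa–GAL4 chimera; 24 h compound exposure. Reporter mRNA quantified by RT-PCR, 6-FAM labeling and capillary electrophoresis; gain of signal versus DMSO.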

Measured: AC50

CN(N=O)C(N)=O
inactive: [1] | [2] | [3] | [4] | [5] | [6] | [7] | [8]

CC(c1ccc(O)cc1)c1ccc(O)cc1
inactive: [2] | [3] | [4] | [6] | [9] | [8]
active: [1] 120 µM | [5] 27.7 µM

Cc1cc(SCc2sc(-c3ccc(C(F)(F)F)c(F)c3)nc2C)ccc1OCC(=O)O
inactive: [9] | [7]
active: [1] 15.6 µM | [2] 47.1 µM | [3] 0.201 µM | [4] 0.887 µM | [5] 2.05 µM

C=C(C)[C@@H]1CC=C(C=O)CC1
inactive: [1] | [2] | [10]
active: [4] 22.5 µM | [5] 11 µM

CCOP(=S)(OCC)SCSc1cc(Cl)ccc1Cl
active: [7] 25.5 µM
inactive: [1] | [2] | [3] | [4] | [11] | [8]

Nc1ccc(-c2ccccc2)cc1
inactive: [1] | [2] | [3] | [5] | [12] | [9] | [7]

CC(C)[C@@H](Nc1ccc(C(F)(F)F)cc1Cl)C(=O)OC(C#N)c1cccc(Oc2ccccc2)c1 (stereo not given in full)
active: [4] 5.11 µM | [5] 0.51 µM
inactive: [1] | [2] | [13] | [14] | [6]

BrCc1ccc(Br)cc1
inactive: [1] | [2] | [10] | [4] | [5] | [11] | [9]

C=CC(F)(C(F)(F)F)C(F)(F)C(F)(F)F (stereo not given)
inactive: [1] | [2] | [13] | [14] | [4] | [6] | [9] | [7]

CS(=O)(=O)c1ccc(C(=O)C2C(=O)CCCC2=O)c(Cl)c1COCC(F)(F)F
inactive: [1] | [2] | [3] | [5] | [9]

CCC[N+](CCC)(CCC)CCC
inactive: [1] | [2] | [10] | [14] | [5] | [6] | [12] | [9]

C=CCOC(F)(C(F)(F)F)C(F)(F)F
inactive: [1] | [2] | [3] | [4] | [9]

BrCC(Br)c1ccccc1 (stereo not given)
inactive: [1] | [2] | [3] | [4] | [12] | [11] | [9]

Cc1cc(-c2cc(C)c(N)c(C)c2)cc(C)c1N
active: [2] 80.2 µM | [4] 36.3 µM | [5] 27 µM
not listed: [3] | [7] | [8]
inactive: all other assays above

ClCCCCl
inactive: [1] | [2] | [10] | [5] | [11] | [9]

CC(C)[N+](=O)[O-]
not listed: [3] | [6] | [7] | [9] | [10]
inactive: all other assays above
